“And” between values parts separate entries of the source, which are not always exact repeats. Equal values may be shown once. Results filed as inconclusive are left out. A structure can be active in one record and inactive in another. The source made the active and inactive calls. Calls come from the whole dose curve; as a rule, active = well fitted cell-killing curve with a large enough effect in the repeat runs; inconclusive = weak or mixed curves, or effect the other way; inactive = no such curve, though single readings can be large or run the other way.
assay: qHTS assay to identify small molecule agonists of the vitamin D receptor (VDR) signaling pathway - cell viability counter screen (AID 743224); conditions: VDR-bla HEK293T viability, CellTiter-Glo luminescence, 16 h; series mostly up to 62.6 µM; activity change, negative = cytotoxicity: at the top concentration; note: nearly all actives have a fitted effect of over 50% in size
Description: U.S. Tox21 Program National Center for Advancing Translational Sciences [NCATS] NIH Chemical Genomics Center [NCGC] U.S. Environmental Protection Agency [EPA] National Institutes of Environmental Health Sciences [NIEHS] National Toxicology Program [NTP] U.S. Food and Drug Administration [FDA] Tox21 Assay Overview: The vitamin D receptor (VDR), a member of nuclear hormone receptor superfamily, plays a critical role in calcium homeostasis and bone metabolism. It is also involved in cell differentiation and growth, and thrombogenicity. […] The cytotoxicity of the Tox21 compound library against the VDR-bla cell line was tested in parallel by measuring the cell viability using CellTiter-Glo assay (Promega, Madison, WI) in the same wells.
Tox21 Assay Protocol Summary: VDR-bla cells were dispensed at 2,000 cells/6 uL/well into black wall/clear-bottom 1536-well plates using a Multidrop Combi (Thermo Fisher Scientific, Waltham, MA) dispenser. After the assay plates were incubated at a 37C and 5% CO2 for 4 h, 23 nL of compounds dissolved in DMSO, positive controls or DMSO only was transferred to the assay plate by a Pintool station (Kalypsys, San Diego, CA). The plates were incubated at 37C and 5% CO2 for 16 h. After 1 uL of LiveBLAzerTM B/G FRET substrate was added using a Bioraptr Flying Reagent Dispenser (FRD) workstation (Beckman Coulter, Indianapolis, IN, USA), the plates were incubated at room temperature for 2 h, and fluorescence intensity was measured by an Envision plate reader (PerkinElmer, Shelton, CT). For cell viability readout that measures cytotoxicity, 3 ul/well of CellTiter-Glo reagent was added into the assay plates using a FRD. After 30 min incubation at room temperature, the luminescence intensity in the plates was measured using a ViewLux (PerkinElmer) plate reader.
% is set by controls: 0 for no effect and ±100 for the full control effect; potency is the fitted concentration of half-maximal effect.

Compound	Potency	activity change, negative = cytotoxicity
Oc1c(Br)cc(Br)c2cccnc12	3.35 µM (active)	–
CC(=O)OC(OC(C)=O)c1ccc([N+](=O)[O-])o1	44.4 µM (active)	–
CNC(=S)NN	5.49 µM (active)	–
CCCCCCCCCCCCOC(=O)c1cc(O)c(O)c(O)c1	27.4 µM (active) and 21.9 µM (active)	–
CNC(=O)c1cc(Oc2ccc(NC(=O)Nc3ccc(Cl)c(C(F)(F)F)c3)cc2)ccn1	23.7 µM (active)	–
Nc1cc(Cl)c([N+](=O)[O-])cc1O	–	-2.48% (inactive)
O=Nc1ccc(NO)cc1	–	-0.177% [at 81.1 µM] (inactive)
CCCN(CCc1cccs1)[C@H]1CCc2c(O)cccc2C1	–	-16.8% (inactive)
CCCCCCCCCCCCCCNCCO	–	-29.4% (inactive)
C/C=C/C(=O)Oc1c(CCCCCC(C)C)cc([N+](=O)[O-])cc1[N+](=O)[O-]	13.8 µM (active)	–
C[C@H]1O[C@@H](O[C@H]2[C@@H](O)C[C@H](O[C@H]3[C@@H](O)C[C@H](O[C@H]4CC[C@@]5(C)[C@H](CC[C@@H]6[C@@H]5C[C@@H](O)[C@]5(C)[C@@H](C7=CC(=O)OC7)CC[C@]65O)C4)O[C@@H]3C)O[C@@H]2C)C[C@H](O)[C@@H]1O	0.0174 µM (active)	–
CCN=C1C=CC(=C(c2ccc(N(CC)CC)cc2)c2ccc(N(CC)CC)cc2)c2ccccc21	4.87 µM (active)	–
CCCCCCCC/C=C\CCCCCCCC(=O)NCc1ccc(O)c(OC)c1	33.5 µM (active)	–
CC(C)(C)CC(C)(C)c1ccccc1O	19.6 µM (active)	–
O=Cc1ccc(F)cc1	–	8.52% (inactive)
CCCCCCCCCCCC(=O)N(CC)CC	–	0.803% (inactive)
Cc1cccc(Br)c1	–	8.02% [at 81.1 µM] (inactive)
O=C(Nc1ccc(Cl)cc1)Nc1ccc(Cl)c(C(F)(F)F)c1	11.9 µM (active)	–
CC(C)(C)c1cc(/C=C2\SC(=N)NC2=O)cc(C(C)(C)C)c1O	49 µM (active)	–
CCCCN(CCCC)CCC(O)c1cc2c(Cl)cc(Cl)cc2c2cc(C(F)(F)F)ccc12 (stereo not given)	–	-24.3% (inactive)

Compound	Potency	activity change, negative = cytotoxicity
c1ccc(Nc2cccc3ccccc23)cc1	55.7 µM (active) and inactive	–
CSc1ccc2c(c1)N(CCC1CCCCN1C)c1ccccc1S2 (stereo not given)	inactive and 26.6 µM (active)	–
Cc1cn[nH]c1	–	0.813% (inactive)
COC(=O)CC(C)CCC=C(C)C (stereo not given)	–	-16.6% (inactive)
CCCCCCCCCCCCCCCC	–	1.24% (inactive)
O=C(O)CCn1c2c(c3ccccc31)C[C@H](NS(=O)(=O)c1ccc(F)cc1)CC2	–	5.91% (inactive)
NCCCC(O)(P(=O)(O)O)P(=O)(O)O	–	3.21% (inactive)
NCCCCCCNCCCCCCN	–	12.4% (inactive)
NC(=O)C(=O)N/N=C/c1ccc([N+](=O)[O-])o1	–	0.0737% (inactive)
CC(C)OC(=O)c1cc(C(=O)OC(C)C)cc([N+](=O)[O-])c1	–	13.2% [at 81.1 µM] (inactive)
Oc1ccc(-c2ccc(O)cc2)cc1	–	-8.05% [at 81.1 µM] (inactive)
O=C(Nc1ccc(Cl)c(Cl)c1)c1cc(Cl)cc(Cl)c1O	1.95 µM (active)	–
CN(C)c1ccc(N=Nc2ccccc2C(=O)O)cc1	–	-11.1% (inactive)
CCN(CC)CCOC(=O)C1(C2CCCCC2)CCCCC1	–	-26.6% (inactive)
NC(=O)c1ccccc1N	–	-6.89% [at 81.1 µM] (inactive)
CCCC(CC)CCCCCCCN (stereo not given)	–	-10.3% [at 81.1 µM] (inactive)
CCC(=O)OCCc1ccccc1	41.8 µM (active)	–
CC1CCCNC1 (stereo not given)	47.9 µM (active)	–
Cc1ccc(-n2[nH]c(C)c(N=Nc3cccc(-c4cccc(C(=O)O)c4)c3O)c2=O)cc1C	–	-16.8% (inactive)
O=S(=O)(O)CCCN1CCOCC1	–	2.14% (inactive)
